Measured values: PubChem BioAssay (NCATS)
Inconclusive results are not listed. Calls of active or inactive are those of the source. Unless noted, calls come from the whole dose curve; as a rule, active = well fitted curve in the direction sought with a large enough effect; inconclusive = small, poorly fitted or top-dose-only effect, or another doubt; inactive = no such curve, though single readings can be large; an effect the other way counts as inactive or inconclusive.

Experiments:
[1] = test system: Zika virus NS2B-NS3 protease (linked construct); assay: Primary screen NINDS Rhodamine qHTS for Zika virus inhibitors (AID 1347160)
In short: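 Percent inhibition, normalized to uninhibited and enzyme-free controls, is fitted to a 4-parameter Hill equation. Fluorescence change comes from a 15-min cleavage of 1.5 microM bis-peptide Rhodamine110 substrate by 25 nM linked NS2B-NS3 at room temperature.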

[2] = HPAF-II Cancer Cell Toxicity qHTS against the NCATS CANVASS Library (AID 1347346)
In short: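 HPAF-II cells were seeded at 1000 cells/well, allowed to settle for 4 h at 37 degrees C, then exposed to compounds in an 11-point series for 72 h. Viability was read by CellTiter-Glo luminescence.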

[3] = OV-SAHO Cancer Cell Toxicity qHTS against the NCATS CANVASS Library (AID 1347348)
In short: (§1)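 ATP content after 72 h treatment, detected by CellTiter-Glo luminescence (15min room-temperature development), reflects cell viability. Wells contained 1000 cells and received compounds at 11 concentrations.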

[4] = Panc-1005 Cancer Cell Toxicity qHTS against the NCATS CANVASS Library (AID 1347349)
In short: as §1

[5] = U-118MG Cancer Cell Toxicity qHTS against the NCATS CANVASS Library (AID 1347351)
In short: as §1

[6] = A2780 Cisplatin Sensitive Ovarian Cancer Cell Toxicity qHTS against the NCATS CANVASS Library (AID 1347353)
In short: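 A2780 cisplatin-sensitive cells (750 per well) were seeded, left 4 h at 37 °C, then pin-dosed in an 11-point series. After 72 h at 37 °C/5% CO2, viability was measured as ATPLite luminescence.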

[7] = UWB1.289-WTBRCA1 Cancer Cell Toxicity qHTS against the NCATS CANVASS Library (AID 1347354)
In short: (§2)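 Cells were seeded at 1000 per well and allowed to settle 4 hours at 37 degrees C before pin transfer of compounds as an 11-point series. Viability was read by CellTiter-Glo luminescence after 72 hours' exposure.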

[8] = HEK-293 Cancer Cell Toxicity qHTS against the NCATS CANVASS Library (AID 1347355)
In short: as §2

[9] = HPAF-II 24hr Apoptosis Induction qHTS against the NCATS CANVASS Library (AID 1347356)
In short: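 HPAF-II cells (500/well) in DMEM + 10% FBS were treated with an 11-point compound series for 24 hours at 37 degrees C. Caspase-3/7 activity was then read by Caspase-Glo DEVD luminescence after 15 min.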

[10] = HEK293 18hr Apoptosis Induction qHTS against the NCATS CANVASS Library (AID 1347357)
In short: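 HEK293 cells (500/well, DMEM + 10% FBS) treated with an 11-point series for 18 h at 37 degrees C. Caspase-3/7 activity read by Caspase-Glo luminescence after 15 min at room temperature.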

[11] = HEK293 24hr Apoptosis Induction qHTS against the NCATS CANVASS Library (AID 1347359)
In short: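 Caspase-3/7 activation measured as luminescence from the DEVD-based Caspase-Glo reagent, 15 min at room temperature, following 24-hour compound treatment of HEK293 cells.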

[12] = HPAF-II 18hr Apoptosis Induction qHTS against the NCATS CANVASS Library (AID 1347360)
In short: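 HPAF-II cells at 500/well were exposed for 18 h at 37 C to an 11-point compound series. Caspase-3/7 activity was read by Caspase-Glo luminescence after 15 min at RT.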

[13] = HEK293 12hr Apoptosis Induction qHTS against the NCATS CANVASS Library (AID 1347361)
In short: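 HEK293 cells (500/well) were exposed to an 11-point qHTS concentration series for 12 hours at 37 degrees C. Caspase-3/7 activity was then read by DEVD-substrate luciferase luminescence after 15 min at room temperature.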

[14] = molecular target: Luciferin 4-monooxygenase (Photinus pyralis) (UniProt P08659); assay: Firefly luciferase counterscreen qHTS: Assay Interference Panel against the NCATS CANVASS Library (AID 1347363)
In short: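 Luminescence inhibition readout: compounds (11-point qHTS) sat 15 min at room temperature with substrate mix (0.013 mM luciferin and ATP), then firefly luciferase was added and signal read 5 min later.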

[15] = KB-8-5-11 Cancer Cell Toxicity qHTS against the NCATS CANVASS Library (AID 1347364)
In short: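 KB-8-5-11 cells (500/well) in DMEM + 10% FBS were exposed to compounds in an 11-point qHTS series for 72 hr at 37C, 5% CO2. Viability was read by CellTiter-Glo luminescence.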

[16] = KB-3-1 Cancer Cell Toxicity qHTS against the NCATS CANVASS Library (AID 1347366)
In short: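 KB-3-1 cells (500/well) in DMEM with 10% FBS were exposed to compounds for 72 h at 37C. Viability was read by CellTiter-Glo luminescence.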

[17] = qHTS for ATAD5 Agonist screened against the NCATS CANVASS Library (AID 1347367)
In short: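 Luciferase reporter under ATAD5 control, stably integrated in HEK293T cells (2000/well). Compounds (11 points) incubated 16 h at 37C; viability read first by CellTiter-Fluor, then luminescence reporting ATAD5 activation. MMS positive control.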

[18] = MCF7 Cancer Cell Toxicity qHTS against the NCATS CANVASS Library (AID 1347369)
In short: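 MCF7 cells (500/well) were exposed 72 h at 37 °C to compounds in an 11-point series. Viability was read as ATP content by CellTiterGlo luminescence.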

[19] = J3T Cancer Cell Toxicity qHTS against the NCATS CANVASS Library (AID 1347371)
In short: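 J3T dog glioma cells (500 cells/well) were exposed to compounds in an 11-point series for 72 hr at 37C, 5% CO2. Cytotoxicity was read as ATP content by CellTiterGlo luminescence.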

[20] = molecular target: Nuclear receptor subfamily 1 group I member 3 (Homo sapiens) (UniProt Q14994); assay: qHTS for Constitutive Androstane Receptor (CAR) Antagonist screened against the NCATS CANVASS Library (AID 1347372)
In short: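 HepG2-CYP2B6-hCAR double-stable cells plated, 4hr attach; cpd pin-transferred; CITCO 50 nM final; 24hr 37C/5% CO2; CellTiter-Fluor 1hr (fluorescence), then ONE-Glo luminescence.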

[21] = molecular target: Nuclear receptor subfamily 1 group I member 3 (Homo sapiens) (UniProt Q14994); assay: qHTS for Constitutive Androstane Receptor (CAR) Agonist screened against the NCATS CANVASS Library (AID 1347373)
In short: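 HepG2 cells stably expressing hCAR and a CYP2B6-2.2kb luciferase reporter were treated for 24hr at 37C with compounds (11-point qHTS) in the presence of 1.5uM PK11195. Reporter activation was read by ONE-Glo luminescence.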

[22] = qHTS for Hypoxia signaling pathway (HIF-1) antagonists against the NCATS CANVASS Library (AID 1347374)
In short: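 HRE-bla ME-180 cells (2,000/well, 0.5% dialyzed FBS) were pre-incubated 5 h, then given an 11-point compound series plus CoCl2 (60 uM solution as added) for 17 h at 37C. CCF4 β-lactamase read (ex 405, em 460/530 nm) after 2 h at RT.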

[23] = qHTS for Hypoxia signaling pathway (HIF-1) agonists against the NCATS CANVASS Library (AID 1347375)
In short: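 HRE-bla ME-180 cells (beta-lactamase reporter under hypoxia responsive element) in 0.5% dialyzed FBS medium, 5 h at 37C, then compound 17 h, 11-point qHTS series. CCF4-AM FRET substrate 2 h RT; 460/530 nm emission read.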

[24] = 10-beta competent E. coli microbial cell viability qHTS against the NCATS CANVASS Library (AID 1347376)
In short: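 10-beta competent E. coli (0.9 OD culture diluted to 0.2 OD) exposed to compounds in an 11-point qHTS series, incubated overnight at 37C, 5% CO2. Viability read as ATP by BacTiter-Glo luminescence after 20 min at room temperature.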

[25] = DH5-alpha competent E. coli microbial cell viability qHTS against the NCATS CANVASS Library (AID 1347377); settings: outcome: at 46.1 µM (top of the series)
In short: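 DH5-alpha E. coli suspension (0.9 OD culture diluted to 0.2 OD) exposed to compounds in an 11-point series, overnight at 37C, 5% CO2. Viability read as ATP by BacTiter-Glo luminescence after 20 min at room temperature.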

[26] = qHTS for Inflammasome Signaling Inhibitors: IL-1-beta AlphaLISA screen against the NCATS CANVASS Library (AID 1347379)
In short: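 Human THP-1 cells were pretreated 1 hr at 37 °C with compounds (up to 57.5 uM final), then stimulated with LPS (250 ng/mL final) and ATP (1.25 mM final). Secreted IL-1B was read by AlphaLISA after 16 hr.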

[27] = Inflammasome Signaling qHTS Counterscreen: IL-1-beta AlphaLISA counterscreen against the NCATS CANVASS Library (AID 1347381)
In short: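 To flag interference with the AlphaLISA read-out, a known amount of purified IL-1-beta (4 pg) replaced cell supernatant. Detection used anti-IL-1-beta acceptor beads, biotinylated antibody and streptavidin donor beads at room temperature.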

[28] = qHTS for Activators of p53 Stress Response Pathway screened against the NCATS CANVASS Library (AID 1347388)
In short: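 Beta-lactamase reporter driven by p53 response elements in HCT-116 cells, read as the 460 nm/530 nm emission ratio after CCF4 loading, following 16 h of exposure to an 11-point series. Cell viability was measured in the same wells by CellTiter-Glo luminescence.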

[29] = Secretion counterscreen for inhibitors of the SERCaMP assay screened against the NCATS CANVASS Library (AID 1347390)
In short: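 SH-SY5Y cells with constitutively secreted GLuc reporter, 1000 cells/well, treated 20 h at 37C with compounds at 0.001 - 77 uM final; secreted luciferase read as luminescence after coelenterazine; Brefeldin A as positive control.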

[30] = qHTS for activators of dead-cell proteases activity screened against the NCATS CANVASS Library (AID 1347392)
In short: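 Compounds are pin-transferred onto attached HepG2 cells, giving 11 final concentrations. After 5 h at 37C, AAF-aminoluciferin reagent is added and luminescence is recorded at room temperature.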

[31] = qHTS for inhibitors of ER calcium dysfunction: SERCaMP assay screened against the NCATS CANVASS Library (AID 1347393)
In short: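 Thapsigargin-induced ER calcium depletion drives GLuc-SERCaMP secretion from SH-SY5Y cells; compounds given 16 h beforehand were scored by lowered coelenterazine luminescence after 4 h challenge.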

[32] = Vero-766 cells viability qHTS against the NCATS CANVASS Library: Counterscreen for Zika virus inhibition assay (AID 1347394)
In short: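 Vero 766 cells (1000/well), without Zika virus, were exposed to compounds for 72 h at 37C. Viability was measured by CellTiter Glo luminescence. Media-only wells served as 100% inhibition.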

[33] = qHTS for inhibitors of Wild type Zika virus screened against the NCATS CANVASS Library (AID 1347396)
In short: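 Using ATP-based luminescence (CellTiter Glo), this screen scores rescue of Vero 766 cells from wild-type Zika killing at 72 h post-infection. Compounds are tested in a concentration series.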

[34] = Redox Reaction Profiling qHTS: Assay Interference Panel against the NCATS CANVASS Library (AID 1347401)
In short: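 Cell-free redox surrogate: 5 uM resazurin + 200 uM DTT, 50 mM HEPES pH 7.3/50 mM NaCl; cpds pinned, 11-pt qHTS; Ex525/Em598 read t0 and t=15 min, dark.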

[35] = qHTS for inhibitors of Rabies Virus screened against the NCATS CANVASS Library (AID 1347402; calls by dose curve)

Measured: Potency

Sequence of Nuclear receptor subfamily 1 group I member 3 (Homo sapiens) (Q14994 whole entry, looked up): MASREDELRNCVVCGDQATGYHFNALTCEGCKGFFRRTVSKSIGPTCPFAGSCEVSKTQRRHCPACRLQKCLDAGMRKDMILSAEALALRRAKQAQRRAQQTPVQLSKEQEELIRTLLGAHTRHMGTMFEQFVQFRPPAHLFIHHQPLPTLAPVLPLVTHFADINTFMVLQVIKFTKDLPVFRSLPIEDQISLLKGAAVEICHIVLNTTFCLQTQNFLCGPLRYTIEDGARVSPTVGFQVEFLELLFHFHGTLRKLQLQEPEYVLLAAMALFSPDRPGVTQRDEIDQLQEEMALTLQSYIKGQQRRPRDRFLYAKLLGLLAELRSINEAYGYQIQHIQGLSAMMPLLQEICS
Sequence of Luciferin 4-monooxygenase (Photinus pyralis) (P08659 whole entry, looked up): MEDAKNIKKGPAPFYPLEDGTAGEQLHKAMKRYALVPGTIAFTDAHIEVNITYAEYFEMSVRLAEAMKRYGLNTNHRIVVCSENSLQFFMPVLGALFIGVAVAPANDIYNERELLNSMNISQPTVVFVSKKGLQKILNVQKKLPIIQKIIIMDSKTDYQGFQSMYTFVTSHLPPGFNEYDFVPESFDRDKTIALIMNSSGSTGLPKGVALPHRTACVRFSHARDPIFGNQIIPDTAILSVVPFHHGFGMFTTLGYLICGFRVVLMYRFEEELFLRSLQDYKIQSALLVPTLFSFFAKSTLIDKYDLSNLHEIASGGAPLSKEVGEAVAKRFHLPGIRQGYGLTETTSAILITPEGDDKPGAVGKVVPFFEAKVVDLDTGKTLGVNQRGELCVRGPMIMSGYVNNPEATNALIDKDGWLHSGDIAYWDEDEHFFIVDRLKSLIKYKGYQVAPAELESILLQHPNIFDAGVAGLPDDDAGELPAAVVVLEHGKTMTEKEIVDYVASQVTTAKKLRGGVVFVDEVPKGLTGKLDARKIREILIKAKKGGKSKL

CNCCc1ccccc1
inactive: [1] | [2] | [3] | [4] | [5] | [6] | [7] | [8] | [9] | [10] | [11] | [12] | [13] | [14] | [15] | [16] | [17] | [18] | [19] | [20] | [21] | [22] | [23] | [24] | [25] | [26] | [27] | [28] | [29] | [30] | [31] | [32] | [33] | [34] | [35]
